Laboratory results from PubChem BioAssay (NCI).
Compounds without any hit were thinned out: in the full panel of roughly 79,000, 15% have a hit. Values without a mark were called inactive. Calls of active or inactive are those of the source. Rule as the data show it: active = growth inhibition above about 70%; inactive = the rest.

assay: NCI Yeast Anticancer Drug Screen. Data for the mlh1 rad18 strain (AID 175); conditions: S. cerevisiae mlh1 rad18 strain growth inhibition; at 50.0 µM (retest, dose inferred, filed as 5.0); active compounds read high
Procedure, shortened: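 Inhibition values reflect reduced growth of mutant yeast versus vehicle-treated controls following compound exposure; the mutations affect DNA damage repair.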

SMILES	growth inhibition
N#C/C(=N\O)C(N)=O	86% (active)
COc1ccc(C(N)=O)cc1	24%
CC1=C(/C=C/C(C)=C/C(=O)O)C(C)(C)CCC1	64%
CC(=O)Oc1c(Br)cc(Br)cc1C(OC(C)=O)OC(C)=O	93% (active)
CCCCCCN(CCCCCC)CCCCCCCCCCCO	94% (active)
COc1cccc(NC(=O)c2c(SC)n[nH]c2N)c1	91% (active)
O=C(O)/C=C\C(=O)NNc1ccccc1	94% (active)
Oc1ccc(Cc2cccc(Cl)c2)c(O)c1	90% (active)
C=COC(=O)c1ccccc1C(=O)OCCCC	6%
O=C(O)c1ccc(-c2ccccc2)cc1	47%
N#CC(c1ccccc1)C(c1ccccc1)c1ccccc1 (centres undefined)	80% (active)
CC(C)(C)c1cc([N+](=O)[O-])c(O)c([N+](=O)[O-])c1	81% (active)
CSC(SC)=C(C#N)C(=O)Nc1cccc(Cl)c1	97% (active)
CCOC(=O)C(NC(C)=O)C(=O)c1ccccc1 (centres undefined)	-6%
O=[N+]([O-])/C=C/c1cccs1	98% (active)
C/C(=N\Nc1ccc(Cl)cc1)C(=O)O	96% (active)
CC(=O)Nc1ccc(/C=N/NC(=S)NCC(C)C)cc1	-4%
CCCCN(CCCC)C(=O)C(C)OC(C)=O (centres undefined)	8%
C=CCCCCCCCCC(=O)NN	91% (active)
C1CCC(CCCc2nn[nH]n2)CC1	61%

SMILES	growth inhibition
CSS(C)(=O)=O	95% (active)
Clc1ccc(-n2ncc3c(Cl)nc(Cl)nc32)cc1	99% (active)
C(CCc1nn[nH]n1)CCC1CCCCC1	97% (active)
Oc1ccc(/C=C/c2ccc(Cl)cc2)cc1	96% (active)
Cc1ccc2[nH]cc(CC(=O)O)c2c1	99% (active)
CN(C)c1cc(N)c(Cc2c(N)cc(N(C)C)cc2Cl)c(Cl)c1	97% (active)
O=C1c2ccccc2-c2ccc(O)cc21	90% (active)
CC(=O)Oc1ccc(OC(C)=O)c2c1CC=CC2	2%
O=c1c2ccccc2ncn1O	81% (active)
CC(C)(C)C(=O)CC(c1ccccc1)c1ccccc1	9%
Cc1cccc(N=NC(C#N)C#N)c1	95% (active)
CC(=O)Nc1nc(-c2ccccc2)cs1	2%
CC(C)c1cc([N+](=O)[O-])c(O)c([N+](=O)[O-])c1	91% (active)
CC(C)NC(=O)C(C)O (centres undefined)	10%
CN(C)CNC(=S)S	98% (active)
CCCCNC(=O)C(C)O (centres undefined)	8%
COc1cccc(NC(=O)c2c(SC)c(C#N)c(=O)n(N)c2N)c1	99% (active)
COc1ccc(/C(C#N)=C/c2cccc(N)c2)cc1	12%
CCCCC(CC)CNC(=O)CI (centres undefined)	51%
